Drawing on PubChem BioAssay (Tox21), this text covers Potency and activity change, negative = inhibition for 38 compounds.

Records with an inconclusive call do not appear. A call without a number means that no potency is given here. Values without a mark were called inactive. Calls of active or inactive are those of the source. Unless noted, calls follow the shape of the full dose curve.
Potency is read from the fitted curve at half-maximal effect.

Sequence of Progesterone receptor (Homo sapiens) (P06401 whole entry, looked up): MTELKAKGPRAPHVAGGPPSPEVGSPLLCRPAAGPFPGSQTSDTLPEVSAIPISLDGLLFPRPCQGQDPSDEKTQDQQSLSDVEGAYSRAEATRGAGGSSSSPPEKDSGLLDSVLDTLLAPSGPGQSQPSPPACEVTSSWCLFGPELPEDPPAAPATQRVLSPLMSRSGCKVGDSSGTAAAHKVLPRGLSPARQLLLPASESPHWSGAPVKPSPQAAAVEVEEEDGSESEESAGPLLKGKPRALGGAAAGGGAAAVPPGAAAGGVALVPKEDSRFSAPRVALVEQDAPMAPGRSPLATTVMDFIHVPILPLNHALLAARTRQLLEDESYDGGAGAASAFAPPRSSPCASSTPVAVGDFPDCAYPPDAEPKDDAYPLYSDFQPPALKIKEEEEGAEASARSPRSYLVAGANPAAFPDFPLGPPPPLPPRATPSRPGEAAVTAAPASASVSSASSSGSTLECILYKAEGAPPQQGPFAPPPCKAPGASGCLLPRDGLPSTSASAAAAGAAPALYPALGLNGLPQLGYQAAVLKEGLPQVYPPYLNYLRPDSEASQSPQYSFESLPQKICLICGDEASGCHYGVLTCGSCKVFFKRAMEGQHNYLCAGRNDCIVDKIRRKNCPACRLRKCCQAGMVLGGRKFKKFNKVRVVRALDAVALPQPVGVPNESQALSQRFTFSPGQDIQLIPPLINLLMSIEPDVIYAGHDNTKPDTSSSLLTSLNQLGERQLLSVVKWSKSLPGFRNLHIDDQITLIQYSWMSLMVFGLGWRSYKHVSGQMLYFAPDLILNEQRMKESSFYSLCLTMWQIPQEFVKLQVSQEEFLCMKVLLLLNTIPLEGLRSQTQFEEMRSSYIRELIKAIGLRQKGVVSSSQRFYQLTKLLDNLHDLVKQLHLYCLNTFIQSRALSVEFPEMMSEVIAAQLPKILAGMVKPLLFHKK

One assay has as its target Progesterone receptor (Homo sapiens) (UniProt P06401). The experiment in a line: qHTS assay to identify small molecule agonists of the progesterone receptor (PR) signaling pathway (AID 1346784). Also: nearly all actives have a fitted effect of over 30% in size. To be noted: PR-UAS-bla HEK293T, beta-lactamase FRET ratio, 16 h; series mostly up to 92.4 µM. The method, boiled down:
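PR-UAS-bla HEK 293T cells (beta-lactamase reporter under UAS) in 2% charcoal-stripped FBS, dosed with 23 nL compound after 6 hr, incubated 16hr at 37C. LiveBLAzer B/G FRET substrate added, fluorescence read after 2 hours.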
In general terms: Quantitative high-throughput screening tests each substance at several concentrations.
On to `NC(=O)CCCCC(N)=O`, for which the Potency result was “inactive”. Regarding `C[C@H](CS)C(=O)N1CCC[C@H]1C(=O)O`, the Potency entry was “inactive”. Still for that read-out and setting: then `Cc1ccccc1S(N)(=O)=O`, with “inactive”; and `Cc1ccc2c(c1)CCCN2`, with “inactive”. Same read-out and setting: then `CCCCC(CC)COS(=O)(=O)O` (configuration not stated), with “inactive”; and `CC1=CC[C@@]23C[C@@H]1C(C)(C)[C@@H]2CC[C@H]3C`, with “inactive”. `O=S(=O)(Cl)c1c(Cl)cccc1Cl`: the Potency result is “inactive”.

For `CCCCCCCCCCCCCCN(C)C`, the Potency was 0.738 µM (active). Take `CCCCCCCCCCCCCOS(=O)(=O)O`: the Potency entry is “inactive”. Still for that read-out and setting: under `CC(=O)NNC(C)=O` stands “inactive”; under `CNCc1ccc(NC(=O)c2c[nH]c3c2C(=O)CCC3)cc1`, “inactive”. Same read-out and setting: then `CCCCCCC(O)CCCCCCCCCCC(=O)OC` (configuration not stated), with “inactive”; and `CCOc1ncc(F)c(=O)[nH]1`, with “inactive”. On the same count and under the same terms, under `CN1C(CSCC(F)(F)F)Nc2cc(Cl)c(S(N)(=O)=O)cc2S1(=O)=O` (configuration not stated) stands “inactive”.

Take `C[C@@H]1C[C@H]2[C@@H]3CCC4=CC(=O)C=C[C@]4(C)[C@@]3(F)[C@@H](O)C[C@]2(C)[C@@]1(O)C(=O)COP(=O)(O)O`: the Potency entry is “inactive”. The same measure, in the same setting: under `CCCCC[C@H](O)/C=C/[C@H]1[C@H](O)CC(=O)[C@@H]1C/C=C\CCCC(=O)O` stands “inactive”; under `CC1C(C)(C)C2=C(C(=O)CCC2)C1(C)C` (configuration not stated), “inactive”. On the same count and under the same terms, under `CCCc1nc2c(C)cc(-c3nc4ccccc4n3C)cc2n1Cc1ccc(-c2ccccc2C(=O)O)cc1` stands “inactive”. Same read-out and setting: then `O=C1OC[C@H](Cc2cccc(O)c2)[C@H]1Cc1cccc(O)c1`, with “inactive”; and `CNS(=O)(=O)c1cc(C(=O)N2CCC(CCN3C4CCC3CC(n3c(C)nc5ccccc53)C4)(c3cccc(F)c3)CC2)c(Cl)cc1F` (configuration not stated), with “inactive”; and `CC1CCC(C(C)CS)CC1S` (configuration not stated), with “inactive”. `C1=CCC2CC=CC2C1` (configuration not stated): the Potency entry was “inactive”.

On to `CCC(=O)OCc1ccc(OC)cc1`, for which the Potency result is “inactive”. Same read-out and setting: then `C=CCOC(=O)COCCC(C)C`, with “inactive”. Consider `O=C(/C=C/c1ccc([N+](=O)[O-])cc1)c1ccccc1`, for which the Potency entry is “inactive”. The same measure, in the same setting: under `Cc1ccc(S(=O)(=O)NC(=O)NC2CCCCC2)cc1` stands “inactive”; under `O=C(c1ccccc1)c1ccc(O)cc1`, “inactive”; under `CC(C)CC(O)CC(C)C`, “inactive”. Regarding `CNc1c2c(nn1C)CCCC2`, the Potency entry was “inactive”. Turning to `Nc1ccc(S(=O)(=O)NCc2ccccc2)cc1`, the Potency entry was “inactive”. The same measure, in the same setting: then `CC[C@@H](CO)NCCN[C@@H](CC)CO`, with “inactive”; and `Nc1ccn([C@H]2CS[C@@H](CO)O2)c(=O)n1`, with “inactive”; and `Cc1ccc(Cl)cc1N`, with “inactive”. Take `CC(C)(C)CCCCCCOC(=O)c1ccccc1C(=O)OCCCCCCC(C)(C)C`: the Potency entry is “inactive”.

In the case of `Cc1oc(=O)oc1COC(=O)[C@@H]1N2C(=O)[C@@H](NC(=O)[C@H](N)c3ccccc3)[C@H]2SC1(C)C`, the Potency entry is “inactive”. Still for that read-out and setting: then `SCCc1cnccn1`, with “inactive”. Still for that read-out and setting: then `ClC1=C(Cl)C1(Cl)Cl`, with “inactive”; and `C=CC(=O)O`, with “inactive”.

The target is the same in another assay. The experiment in a line: qHTS assay to identify small molecule antagonists of the progesterone receptor (PR) signaling pathway (AID 1346795; active = well fitted inhibition curve with a large enough effect in the signal ratio in the repeat runs, not every such curve was filed as active; the % refers to the signal ratio). To be noted: PR-UAS-bla HEK293T, beta-lactamase FRET ratio, 16 h; series mostly up to 92.4 µM. The method, boiled down:
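PR-UAS-bla HEK293T cells with beta-lactamase reporter under UAS control, in 2% charcoal-stripped FBS, treated with compounds plus 1 nM promegestone (R5020, final) for 16 hr at 37C. Read-out: FRET beta-lactamase substrate fluorescence after 2 hr at room temperature.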
Regarding `NC(=O)CCCCC(N)=O`, the Potency result was “inactive”. The same measure, in the same setting: then `C[C@H](CS)C(=O)N1CCC[C@H]1C(=O)O`, with “inactive”; and `Cc1ccccc1S(N)(=O)=O`, with “inactive”; and `Cc1ccc2c(c1)CCCN2`, with “inactive”.

Regarding `CCCCC(CC)COS(=O)(=O)O` (configuration not stated), the Potency entry was “inactive”. Still for that read-out and setting: under `CC1=CC[C@@]23C[C@@H]1C(C)(C)[C@@H]2CC[C@H]3C` stands “inactive”; under `O=S(=O)(Cl)c1c(Cl)cccc1Cl`, “inactive”. As for `CCCCCCCCCCCCCCN(C)C`, the activity change, negative = inhibition is 5.91% [at 18.9 µM]. Regarding `CCCCCCCCCCCCCOS(=O)(=O)O`, the Potency entry was “inactive”. The same measure, in the same setting: then `CC(=O)NNC(C)=O`, with “inactive”; and `CNCc1ccc(NC(=O)c2c[nH]c3c2C(=O)CCC3)cc1`, with “inactive”. Still for that read-out and setting: under `CCCCCCC(O)CCCCCCCCCCC(=O)OC` (configuration not stated) stands “inactive”. The same measure, in the same setting: under `CCOc1ncc(F)c(=O)[nH]1` stands “inactive”; under `CN1C(CSCC(F)(F)F)Nc2cc(Cl)c(S(N)(=O)=O)cc2S1(=O)=O` (configuration not stated), “inactive”; under `CCCCC[C@H](O)/C=C/[C@H]1[C@H](O)CC(=O)[C@@H]1C/C=C\CCCC(=O)O`, “inactive”.

Take `CC1C(C)(C)C2=C(C(=O)CCC2)C1(C)C` (configuration not stated): the Potency entry is “inactive”. Same read-out and setting: under `CCCc1nc2c(C)cc(-c3nc4ccccc4n3C)cc2n1Cc1ccc(-c2ccccc2C(=O)O)cc1` stands “inactive”. The same measure, in the same setting: then `O=C1OC[C@H](Cc2cccc(O)c2)[C@H]1Cc1cccc(O)c1`, with “inactive”. The same measure, in the same setting: under `CC1CCC(C(C)CS)CC1S` (configuration not stated) stands “inactive”; under `C1=CCC2CC=CC2C1` (configuration not stated), “inactive”. On to `CCC(=O)OCc1ccc(OC)cc1`, for which the Potency result was “inactive”.

For the compound `C=CCOC(=O)COCCC(C)C`, the Potency result is “inactive”. On the same count and under the same terms, then `Cc1ccc(S(=O)(=O)NC(=O)NC2CCCCC2)cc1`, with “inactive”. Same read-out and setting: then `O=C(c1ccccc1)c1ccc(O)cc1`, with 43.8 µM (active); and `CC(C)CC(O)CC(C)C`, with “inactive”.

For the compound `CNc1c2c(nn1C)CCCC2`, the Potency result is “inactive”. Same read-out and setting: then `Nc1ccc(S(=O)(=O)NCc2ccccc2)cc1`, with “inactive”.

As to `CC[C@@H](CO)NCCN[C@@H](CC)CO`, the Potency result was “inactive”. Regarding `Nc1ccn([C@H]2CS[C@@H](CO)O2)c(=O)n1`, the Potency entry is “inactive”.

Regarding `CC(C)(C)CCCCCCOC(=O)c1ccccc1C(=O)OCCCCCCC(C)(C)C`, the Potency result is “inactive”.

As to `Cc1oc(=O)oc1COC(=O)[C@@H]1N2C(=O)[C@@H](NC(=O)[C@H](N)c3ccccc3)[C@H]2SC1(C)C`, the Potency entry is “inactive”. Still for that read-out and setting: under `SCCc1cnccn1` stands 43.3 µM (active); under `ClC1=C(Cl)C1(Cl)Cl`, “inactive”. Still for that read-out and setting: then `C=CC(=O)O`, with “inactive”.
